Bioassay records from PubChem.
An excerpt weighted towards active compounds, which were near 6.2% of everything screened.
RORg inh: ROR gamma (mouse) transcription inhibition; Drosophila S2 Gal4-RORgamma UAS-luciferase reporter, 20 h; Potency, µM (doses to about 53.6 µM), most hits filed as inhibitors; 310,000 tested, 5.4% active; note: nearly all actives have a fitted effect of over 60% in size
Target sequence (P51450 whole entry, looked up, the tested form may be a part): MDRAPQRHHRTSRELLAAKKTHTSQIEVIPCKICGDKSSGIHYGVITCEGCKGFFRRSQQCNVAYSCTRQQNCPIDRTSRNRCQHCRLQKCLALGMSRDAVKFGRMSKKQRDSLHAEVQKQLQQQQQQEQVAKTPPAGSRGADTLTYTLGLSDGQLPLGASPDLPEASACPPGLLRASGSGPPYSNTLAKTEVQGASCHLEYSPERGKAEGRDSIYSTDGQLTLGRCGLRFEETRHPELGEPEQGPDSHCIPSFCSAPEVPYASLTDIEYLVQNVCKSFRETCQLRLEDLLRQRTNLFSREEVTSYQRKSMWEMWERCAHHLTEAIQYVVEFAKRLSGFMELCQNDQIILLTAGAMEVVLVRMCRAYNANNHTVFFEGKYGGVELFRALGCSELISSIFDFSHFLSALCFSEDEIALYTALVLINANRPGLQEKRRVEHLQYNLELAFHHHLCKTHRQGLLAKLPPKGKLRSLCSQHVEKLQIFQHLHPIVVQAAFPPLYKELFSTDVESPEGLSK
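Read-out: Photinus luciferase luminescence; inhibitors lower reporter signal. Insect Schneider cells with Gal4-ROR gamma fusion under metallothionein promoter, UAS reporter; 700 uM final copper sulfate induction, 20 hr, ambient temperature.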
Luc counter: blocks Kinase-Glo luciferase, a counter-screen artifact. Kinase-Glo luciferase, ATP luminescence, 8 min. Potency, µM (doses to about 38.3 µM), usual class: inhibitors. Q27757. 200,000 tested, 0.28% active; note: nearly all actives have a fitted effect of over 60% in size
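Light output from Kinase-Glo luciferase with luciferin and 10 uM ATP in 50 mM imidazole pH 7.2, KCl, MgCl2, Tween 20, BSA; compound pin-delivered, 8-min ambient incubation, then luminescence read.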
VP16 counter: Gal4-VP16 reporter inhibition counter-screen. Potency, µM (doses to about 53.6 µM), hits mostly inhibitors. Drosophila S2 Gal4-VP16 UAS-luciferase, luminescence, 20 h. 310,000 tested, 3.5% active;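 note: Gal4-VP16 expression switched on by copper sulfate through the metallothionein promoter; nearly all actives have a fitted effect of over 50% in size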
Each line names hits and unclear results; the compound was inactive in the other large screens. Calls come from the whole dose curve; as a rule, active = well fitted curve in the direction sought with a large enough effect; inconclusive = small, poorly fitted or top-dose-only effect, or another doubt; inactive = no such curve, though single readings can be large; an effect the other way counts as inactive or inconclusive.

CCOc1ccc(C(=O)Nc2cccc(C)n2)cc1	RORg inh 8.91µM, Luc counter inconclusive, VP16 counter inconclusive
Cc1ccc(C(=O)C(OC(=O)CN2C(=O)c3ccccc3C2=O)c2ccccc2)cc1C (stereo not given)	none
CCOC(=O)c1c(-c2ccc(OC)cc2)csc1NC(=O)CNCc1ccco1	RORg inh 5µM, VP16 counter 5.6µM
CCc1cc2c(=O)n(CCC(C)C)c(=S)[nH]c2s1	RORg inh 0.2µM, VP16 counter 1.4µM
COc1ccc(/C=C2\SC(=S)N(CCCC(=O)Nc3ccccn3)C2=O)cc1OC	RORg inh 4.47µM, VP16 counter 5.01µM
CC(C)Sc1sc(C(=O)O)c(-c2ccc(Cl)cc2)c1C#N	none (no result: Luc counter)
O=C(CCCN1C(=O)S/C(=C\C=C\c2ccccc2)C1=O)Nc1ccc(O)cc1	RORg inh 0.316µM, VP16 counter inconclusive (no result: Luc counter)
COc1ccc(/C=N/NC(=O)c2nc(Cl)c(Cl)c(N)c2Cl)cc1COc1ccccc1F	none
O=C(NNc1nc2cc3c(cc2s1)OCO3)c1cccc(F)c1	RORg inh 4.5µM, VP16 counter inconclusive
CCOC(=O)C1CCCN(CCC(=O)Nc2cccc(Cl)c2C)C1 (stereo not given)	none (no result: Luc counter)
Cc1ccccc1C(=O)Nc1cccc(NC(=S)NC(=O)c2cccs2)c1	RORg inh inconclusive, VP16 counter inconclusive
COC(=O)c1ccc(NC(=O)CNC(=O)C2CCCCC2)cc1	none (no result: Luc counter)
COc1cc(OC)c(/C=N/NC(N)=S)cc1Br	RORg inh 8.9µM, VP16 counter inconclusive
O=C(O)CSc1ccc([N+](=O)[O-])cc1[N+](=O)[O-]	none (no result: RORg inh, VP16 counter)
CS(=O)c1nc(-c2ccc(Br)cc2)cc(-c2ccccc2)c1C#N (stereo not given)	RORg inh 7.94µM, VP16 counter 14.1µM
C/C(=N\NC(=O)c1cccc(S(=O)(=O)Nc2cccc(Cl)c2)c1)c1cccs1	RORg inh 5µM, VP16 counter 4µM (no result: Luc counter)
Cc1ccccc1CS(=O)(=O)CC(O)CN1CCCC1=O (stereo not given)	none (no result: Luc counter)
CC(C)Oc1ccc(Cn2c(-c3ccco3)n[nH]c2=S)cc1	RORg inh 2.8µM, VP16 counter 4.5µM
CN(C1=NC(=O)C(CC(=O)O)S1)c1ccc(O)cc1 (stereo not given)	none
CN(C)C(=O)Nc1ccc(Oc2ccc(Cl)cc2)cc1	VP16 counter inconclusive (no result: Luc counter)
COc1ccc(C/C(C)=N/NS(=O)(=O)c2ccc(Br)cc2)cc1	RORg inh 10µM, VP16 counter inconclusive (no result: Luc counter)
COc1ccc(-c2nn(-c3ccccc3)cc2/C=N/Nc2ccc3ccccc3n2)cc1OC	RORg inh 1.8µM, VP16 counter 5µM
C/C(=N\NC(=O)c1cc(C)nc2ccccc12)c1ccco1	none
C/C=C1\COC(C(=O)NCc2ccncc2)(C(F)(F)F)C=C1C=C1CCCCC1 (stereo not given)	RORg inh 16µM, VP16 counter inconclusive (no result: Luc counter)
Cc1c(CCC(=O)O)c(=O)oc2cc3occ(-c4ccc(Cl)cc4)c3cc12	none (no result: Luc counter)
C/C(=N\NC(=O)c1nnn(-c2nonc2N)c1-c1ccccc1)c1ccccc1O	RORg inh 1.78µM, VP16 counter 6.31µM (no result: Luc counter)
O=C(CCC(=O)Nc1cccc(Cl)c1)N/N=C/c1cc([N+](=O)[O-])ccc1O	RORg inh 11µM, VP16 counter inconclusive
COc1ccnc(Oc2ccc(F)cc2)c1-c1ncn[nH]1	none
Cc1cccc(CNc2ncnc3ccc(-c4ccccc4C#N)cc23)c1	none
COC(=O)NC(NC(=S)Nc1cccc(C)c1)C(Cl)(Cl)Cl (stereo not given)	none
COc1ccc(-n2ncc3c(N4CCCCC4)ncnc32)cc1	RORg inh 5µM, Luc counter inconclusive, VP16 counter 2µM
CN=C1CC(SC)=C1c1ccc(C)cc1	none
O=C(c1cc(C(F)(F)F)cc(C(F)(F)F)c1)N1CCC2(CCN(Cc3nccs3)CC2)CC1	none
O=C1C=C(c2ccccc2)CC(/C=C/c2ccccc2)C1 (stereo not given)	none
O=C(NNC(=S)NC1CCCCC1)c1ccc2c(c1)OCO2	VP16 counter inconclusive
CCN(c1nc(C)cc(OC)n1)S(=O)(=O)c1ccccc1	none
O=C(CCl)Nc1ccc2c(c1)OCO2	RORg inh 18µM
S=C(NCCc1ccccc1)NCCN1CCOCC1	none (no result: Luc counter)
CCCCCc1cc(=O)[nH]c(=S)[nH]1	none (no result: Luc counter)
CC(=O)Cn1c(CN2CCN(C(=O)c3ccco3)CC2)nc2c1c(=O)n(C)c(=O)n2C	none (no result: Luc counter)
COc1ccc(CCNC(=O)C2CCN(S(=O)(=O)c3ccc(C)cc3)CC2)cc1OC	none (no result: Luc counter)
Cc1cc(NC(=O)Nc2ccc(Cl)c(Cl)c2)n(-c2ccccc2)n1	none (no result: Luc counter)
CN(C1CCCCC1)S(=O)(=O)c1ccc(NC(=O)c2ccc(Br)o2)cc1	none
COc1ccccc1/C=N/NC(=O)CSc1ccc2ccccc2n1	none (no result: Luc counter)
CC[C@H](C)[C@H](NC(=O)[C@H](CC(N)=O)NC(=O)[C@H](CCCCN)NC(=O)[C@H](Cc1ccccc1)NC(=O)[C@H](Cc1ccccc1)NC(=O)[C@H](Cc1cnc[nH]1)NC(=O)[C@@H](N)C(C)C)C(=O)N[C@H](C(=O)N[C@H](C(=O)N1CCC[C@H]1C(=O)N[C@@H](CCCN=C(N)N)C(=O)N[C@H](C(=O)N1CCC[C@H]1C(=O)O)[C@@H](C)O)[C@@H](C)O)C(C)C	none (no result: Luc counter)
CCOC(=O)c1cnc2cc(-c3ccc(C)cc3)nn2c1-c1ccccc1	none
COc1ccccc1N(C)S(=O)(=O)c1ccc(C(=O)OCC(=O)N2CCC2)cc1	none
